We go through seven compounds from PubChem BioAssay (NCI).

Among the test systems are SK-MEL-2 melanoma; EKVX NSCLC; SN12C renal; UO-31 renal; TK-10 renal; ACHN renal; CAKI-1 renal; A498 renal; CCRF-CEM leukemia; MOLT-4 leukemia; SR leukemia; RPMI-8226 leukemia; OVCAR-8 ovarian; OVCAR-5 ovarian; OVCAR-4 ovarian; SK-OV-3 ovarian; IGROV1 ovarian; OVCAR-3 ovarian; HS 578T breast; NCI/ADR-RES ovarian.
Assay in all cases: NCI-60 one-dose screen, 48 h (100 = growth as untreated, 0 = no growth, -100 = all killed)
Conditions in all cases: 10 µM unless noted

This is part of a sample that, as a whole, favours compounds with a hit. Of some 83,000 tested, about 20% had one in any assay.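 48-hour exposure, single concentration, 96-well plates; percent growth endpoint where 0 means no net growth. Active: below 10.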 Values without a mark were called inactive. Active and inactive are the calls of the source.

As to `C=C(C)[C@@H]1CC[C@]2(COCCCNCCCN)CC[C@]3(C)[C@H](CC[C@@H]4[C@@]5(C)CC[C@H](OCCCN)C(C)(C)[C@@H]5CC[C@]43C)[C@@H]12`, the growth with SK-MEL-2 melanoma was 92.6%; in the assay with EKVX NSCLC, 47.6%; in the assay with SN12C renal it was -83.1% (active); in the assay with UO-31 renal it was 38.9%; with TK-10 renal, -10.4% (active); with ACHN renal, -72.4% (active). The growth is 51.9% with CAKI-1 renal; 90.3% with A498 renal; -37.8% (active) in the assay with CCRF-CEM leukemia; -15.6% (active) in the assay on MOLT-4 leukemia; -49.2% (active) in the assay with SR leukemia; -51.7% (active) in the assay on RPMI-8226 leukemia. Also, the growth with OVCAR-8 ovarian was -66.3% (active); with OVCAR-5 ovarian, -49% (active); with OVCAR-4 ovarian it was -79.4% (active); with SK-OV-3 ovarian, 102%; in the assay with IGROV1 ovarian, -81.1% (active); in the assay with OVCAR-3 ovarian it was 47.8%. In addition, the values for the growth with HS 578T breast and in the assay with NCI/ADR-RES ovarian were 87.4% and -80.2% (active), respectively.

In the case of `Cc1nc2cccc(NCc3ccc(C(=O)NO)cc3)c2c(=O)n1-c1ccccc1`, the growth in the assay on SK-MEL-2 melanoma was 61.7%; in the assay on EKVX NSCLC, 61.8%; in the assay on SN12C renal, 63.2%; in the assay with UO-31 renal it was 17%; in the assay with TK-10 renal, 15.9%; in the assay with ACHN renal it was 30.5%. The growth with CAKI-1 renal was 28%; with A498 renal, 41.3%; in the assay on CCRF-CEM leukemia, 13.4%; in the assay with MOLT-4 leukemia, 11.5%; in the assay on SR leukemia it was 14.8%; with RPMI-8226 leukemia it was 18.5%. Further, the growth with OVCAR-8 ovarian was 3.81% (active); in the assay on OVCAR-5 ovarian, 40%; with OVCAR-4 ovarian it was 62.2%; in the assay on SK-OV-3 ovarian, 4.52% (active); in the assay with IGROV1 ovarian, 20.4%; in the assay with OVCAR-3 ovarian, 43.9%. In addition, the growth in the assay on HS 578T breast is 56.8%; in the assay on NCI/ADR-RES ovarian it was 19.2%.

For `Cc1cc2c(C(C)C)c(O)c(O)c(/C=N/O)c2c(O)c1-c1c(C)cc2c(C(C)C)c(O)c(O)c(/C=N/O)c2c1O`, the growth in the assay on SK-MEL-2 melanoma was -10.2% (active); with EKVX NSCLC, 27.2%; in the assay with SN12C renal it was 43.7%; in the assay with UO-31 renal it was 24.7%; in the assay on TK-10 renal, 0.867% (active); in the assay with ACHN renal, 24%. Also, the growth in the assay on CAKI-1 renal is 26.6%; with A498 renal it was 57.2%; in the assay with CCRF-CEM leukemia, 10.1%; in the assay on MOLT-4 leukemia it was -7.59% (active); with SR leukemia, 4.52% (active); with RPMI-8226 leukemia, 15%. For the same compound, the growth in the assay on OVCAR-8 ovarian is 8.35% (active); in the assay with OVCAR-5 ovarian, 48.3%; in the assay on OVCAR-4 ovarian, 28.7%; in the assay with SK-OV-3 ovarian it was 18.2%; in the assay on IGROV1 ovarian, 38.5%; in the assay on OVCAR-3 ovarian, 25.6%. The growth in the assay with HS 578T breast is 41.9%; with NCI/ADR-RES ovarian it was 44%.

Regarding `CC(C)(C)CC(C)(C)Nc1c(-c2c(O)c3ccccc3oc2=O)nc2sccn12`, the growth was 96.8% with SK-MEL-2 melanoma; 105% in the assay with EKVX NSCLC; 93.5% in the assay with SN12C renal; 83.6% in the assay on UO-31 renal; 90.5% in the assay on TK-10 renal; 99.8% with ACHN renal. Further, the growth with CAKI-1 renal is 92.8%; in the assay with A498 renal it was 118%; in the assay on CCRF-CEM leukemia, 92.2%; in the assay on MOLT-4 leukemia, 101%; in the assay with SR leukemia, 111%; with RPMI-8226 leukemia it was 97.7%. For the same compound, the growth in the assay on OVCAR-8 ovarian is 91%; with OVCAR-5 ovarian it was 97.5%; with OVCAR-4 ovarian it was 111%; in the assay on SK-OV-3 ovarian it was 87.2%; with IGROV1 ovarian, 93.2%; in the assay with OVCAR-3 ovarian, 109%. Besides, the growth with HS 578T breast was 96.3%; in the assay with NCI/ADR-RES ovarian, 98.3%.

Take `CN(C)CCOc1nc2c3cc([N+](=O)[O-])ccc3nn2c2ccccc12`: the growth is 91.6% in the assay with SK-MEL-2 melanoma; 67.3% with EKVX NSCLC; 14% with SN12C renal; 23.4% in the assay on UO-31 renal; 60.8% in the assay with TK-10 renal; -51.3% (active) in the assay with ACHN renal. In addition, the growth was 23.6% in the assay on CAKI-1 renal; 31.6% in the assay with A498 renal; 11.7% in the assay with CCRF-CEM leukemia; 2.34% (active) with MOLT-4 leukemia; 7.43% (active) in the assay with SR leukemia; 41.8% with RPMI-8226 leukemia. Also, the growth in the assay on OVCAR-8 ovarian is 31.5%; in the assay with OVCAR-5 ovarian, 58.6%; in the assay with OVCAR-4 ovarian, 62.4%; in the assay on SK-OV-3 ovarian, 34.9%; in the assay with IGROV1 ovarian it was 29.8%; in the assay with OVCAR-3 ovarian, 63.7%. The values for the growth with HS 578T breast and in the assay with NCI/ADR-RES ovarian were 69.8% and 37%, respectively.

For the compound `Clc1ccc(C2=Nn3c(nnc3-c3cc(Cl)cc(Cl)c3Cl)SC2)cc1`, the growth in the assay on SK-MEL-2 melanoma is 80.3%; in the assay on EKVX NSCLC, 70.6%; with SN12C renal, 88.4%; in the assay on UO-31 renal, 51.6%; with TK-10 renal, 87.4%; in the assay with ACHN renal, 58.2%. Further, the growth in the assay on CAKI-1 renal is 78.7%; in the assay with A498 renal, 55.9%; in the assay with CCRF-CEM leukemia, 36.1%; in the assay on MOLT-4 leukemia, 26.7%; with SR leukemia it was 2.55% (active); in the assay with RPMI-8226 leukemia, 42.8%. Besides, the growth with OVCAR-8 ovarian is 71.8%; in the assay with OVCAR-5 ovarian it was 19.3%; with OVCAR-4 ovarian, 74.9%; in the assay on SK-OV-3 ovarian, 50.4%; with IGROV1 ovarian, 22.7%; with OVCAR-3 ovarian it was 8.59% (active). Moreover, the figures for the growth with HS 578T breast and with NCI/ADR-RES ovarian were 20.9% and 5.52% (active), respectively.

Turning to `CCOC(=O)C1=C(c2ccccc2)N=C2N(c3ccccc3)N=C(C(C)=O)N2C1c1ccc(Br)cc1` (stereo not given), the growth with SK-MEL-2 melanoma is 90.3%; with EKVX NSCLC it was 93.9%; with SN12C renal it was 90%; with UO-31 renal it was 72.7%; in the assay on TK-10 renal it was 109%; with ACHN renal, 93.3%. For the same compound, the growth in the assay with CAKI-1 renal was 87.1%; in the assay with A498 renal, 42.9%; in the assay on CCRF-CEM leukemia it was 87.7%; with MOLT-4 leukemia, 93.6%; in the assay with SR leukemia, 81.8%; with RPMI-8226 leukemia, 77.8%. Besides, the growth was 93.9% with OVCAR-8 ovarian; 104% in the assay on OVCAR-5 ovarian; 104% in the assay on OVCAR-4 ovarian; 112% in the assay with SK-OV-3 ovarian; 88% in the assay on IGROV1 ovarian; 102% in the assay on OVCAR-3 ovarian. The growth with HS 578T breast is 83.2%; in the assay with NCI/ADR-RES ovarian it was 103%.
